Assay results from PubChem BioAssay (Tox21).
Results filed as inconclusive are left out. Calls of active or inactive are those of the source. Unless noted, calls follow the shape of the dose curve; as a rule, active = well fitted curve in the direction sought with a large enough effect in the repeat runs; inconclusive = weak or mixed curves; inactive = no such curve, though single readings can be large; an effect the other way counts as inactive or inconclusive.

Columns and labels:
[1] = qHTS assay to identify small molecule that activate the aryl hydrocarbon receptor (AhR) signaling pathway - cell viability counter screen (AID 743086);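 also: HepG2 liver cells carrying the AhR DRE luciferase reporter; series mostly up to about 70 µM; nearly all actives have a fitted effect of over 45% in size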
Summary of the method: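 Cytotoxicity counter screen: CellTiter-Fluor signal (30 min, 37 C) in 4000 HepG2 cells/well carrying the DRE-luciferase reporter, following 24 h compound exposure at 37 C.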

[2] = molecular target: Peroxisome proliferator-activated receptor gamma (Homo sapiens) (UniProt P37231); assay: qHTS assay to identify small molecule agonists of the peroxisome proliferator-activated receptor gamma (PPARg) signaling pathway (AID 743094; active = well fitted activation curve with a large enough effect in the signal ratio in the repeat runs, not every such curve was filed as active; the % refers to the signal ratio)
Sequence of Peroxisome proliferator-activated receptor gamma (Homo sapiens) (P37231 whole entry, looked up): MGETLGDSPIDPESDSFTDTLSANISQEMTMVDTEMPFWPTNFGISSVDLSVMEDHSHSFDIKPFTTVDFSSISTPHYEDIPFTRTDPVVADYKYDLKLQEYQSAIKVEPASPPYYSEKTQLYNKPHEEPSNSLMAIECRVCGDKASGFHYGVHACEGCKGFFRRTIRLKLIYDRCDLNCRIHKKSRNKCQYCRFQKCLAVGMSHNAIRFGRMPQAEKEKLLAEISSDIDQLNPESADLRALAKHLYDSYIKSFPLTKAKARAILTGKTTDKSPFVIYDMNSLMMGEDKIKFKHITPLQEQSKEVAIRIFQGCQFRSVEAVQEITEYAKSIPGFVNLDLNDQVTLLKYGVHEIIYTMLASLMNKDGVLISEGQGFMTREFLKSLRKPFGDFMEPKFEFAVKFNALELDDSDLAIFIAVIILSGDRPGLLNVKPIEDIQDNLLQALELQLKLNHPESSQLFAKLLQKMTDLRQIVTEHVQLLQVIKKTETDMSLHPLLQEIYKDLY
Summary of the method: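 Following 5 h plating at 37C, PPARg-bla HEK293H cells receive compound or DMSO for 17 h; fluorescence intensity is recorded after LiveBLAzer B/G loading for 1 h at room temperature.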

[3] = qHTS assay to identify small molecule antagonists of the peroxisome proliferator-activated receptor gamma (PPARg) signaling pathway - cell viability counter screen (AID 743194); also: nearly all actives have a fitted effect of over 55% in size
Summary of the method: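 Viability was measured as CellTiter-Glo luminescence in GeneBLAzer PPARg UAS-bla HEK293H cells. These cells had been exposed 17 h at 37 C to compounds together with rosiglitazone at 50 nM final, with the beta-lactamase readout taken in the same wells.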

[4] = qHTS assay for small molecule agonists of the antioxidant response element (ARE) signaling pathway (AID 743202; active = well fitted activation curve with a large enough effect in the signal ratio in the repeat runs, not every such curve was filed as active; the % refers to the signal ratio; also: potency is read from the fitted curve at half-maximal effect)
Summary of the method: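 Quantitative high-throughput format in HepG2 cells bearing an integrated ARE-beta-lactamase reporter. Compound exposure lasted 16 h at 37 C, and fluorescence was read 2 h after adding LiveBLAzer B/G substrate at room temperature.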

[5] = qHTS assay for small molecule agonists of the antioxidant response element (ARE) signaling pathway - cell viability counter screen (AID 743203; calls by dose curve; also: nearly all actives have a fitted effect of over 55% in size)
Summary of the method: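 Compounds in DMSO were pinned onto ARE-bla HepG2 cells plated 5 hrs earlier at 2,000 cells/well. Sixteen hours later at 37C/5% CO2, CellTiter-Glo was added and luminescence measured after 30 min at room temperature.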

[6] = qHTS assay for small molecule activators of the heat shock response signaling pathway - cell viability counter screen (AID 743209); also: nearly all actives have a fitted effect of over 50% in size
Summary of the method: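 Counter screen for cytotoxicity in HeLa HSE-bla reporter cells. Treatment was 5 h at 37 C; viability was detected by luminescent ATP assay (CellTiter-Glo) in the same wells as the beta-lactamase read.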

[7] = qHTS assay for small molecule activators of the heat shock response signaling pathway (AID 743210; active = well fitted activation curve with a large enough effect in the signal ratio in the repeat runs, with a control signal flat, not every such curve was filed as active; the % refers to the signal ratio;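 also: HeLa cells with beta-lactamase reporter driven by heat shock elements; series mostly up to about 63 µM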)
Summary of the method: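 HeLa HSE-bla cells, overnight plating; cpd in DMSO 5 h, 37 C; LiveBLAzer B/G FRET substrate 2.5 h RT; fluorescence intensity read.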

[8] = qHTS assay to identify small molecule agonists of the peroxisome proliferator-activated receptor delta (PPARd) signaling pathway - cell viability counter screen (AID 743211); also: nearly all actives have a fitted effect of over 55% in size
Summary of the method: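 Tox21 library compounds, delivered in DMSO, were incubated 17 h with PPARd-bla HEK293H cells; cytotoxicity was taken from CellTiter-Glo luminescence read 30 min after reagent addition.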

[9] = molecular target: Peroxisome proliferator-activated receptor delta (Homo sapiens) (UniProt Q03181); assay: qHTS assay to identify small molecule agonists of the peroxisome proliferator-activated receptor delta (PPARd) signaling pathway (AID 743212; calls by dose curve)
Sequence of Peroxisome proliferator-activated receptor delta (Homo sapiens) (Q03181 whole entry, looked up): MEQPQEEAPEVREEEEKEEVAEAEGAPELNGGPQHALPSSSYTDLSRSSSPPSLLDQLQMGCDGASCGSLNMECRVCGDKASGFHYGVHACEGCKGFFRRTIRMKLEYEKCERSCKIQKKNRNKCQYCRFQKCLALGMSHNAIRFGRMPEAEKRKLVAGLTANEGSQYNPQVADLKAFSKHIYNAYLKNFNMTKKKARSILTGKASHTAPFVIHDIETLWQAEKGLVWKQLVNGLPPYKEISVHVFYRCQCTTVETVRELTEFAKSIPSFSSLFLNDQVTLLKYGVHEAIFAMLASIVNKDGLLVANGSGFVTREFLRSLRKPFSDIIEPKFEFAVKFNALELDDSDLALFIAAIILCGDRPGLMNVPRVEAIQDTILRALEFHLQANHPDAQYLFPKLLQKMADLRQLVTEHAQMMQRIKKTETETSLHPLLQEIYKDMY
Summary of the method: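 HEK293H PPARd-bla cells; 5 h preincubation 37 C/5% CO2; compound (DMSO) 37 C; LiveBLAzer B/G FRET substrate 2 h RT; fluorescence intensity.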

[10] = qHTS assay to identify small molecule antagonists of the peroxisome proliferator-activated receptor delta (PPARd) signaling pathway - cell viability counter screen (AID 743213); also: nearly all actives have a fitted effect of over 50% in size
Summary of the method: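 PPARd-bla HEK293H cells (3000/well) got compound plus 300 nM L165041 agonist for 17 h at 37 C. Viability in the same wells came from CellTiter-Glo luminescence after 30 min at room temperature.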

[11] = molecular target: Peroxisome proliferator-activated receptor delta (Homo sapiens) (UniProt Q03181); assay: qHTS assay to identify small molecule antagonists of the peroxisome proliferator-activated receptor delta (PPARd) signaling pathway (AID 743215; active = well fitted inhibition curve with a large enough effect in the signal ratio in the repeat runs, not every such curve was filed as active; the % refers to the signal ratio;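 also: cells stimulated with agonist L165041 at 300 nM final during compound exposure; series mostly up to about 62 µM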)
Summary of the method: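 With L165041 present at 300 nM final, compounds were incubated 17 h at 37 C on PPARd UAS-bla HEK293H cells. A FRET-based beta-lactamase substrate was then applied for 2 h at room temperature and fluorescence intensity recorded.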

[12] = qHTS assay to identify small molecule agonists of the farnesoid-X-receptor (FXR) signaling pathway - cell viability counter screen (AID 743218); also: nearly all actives have a fitted effect of over 45% in size
Summary of the method: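 After 16 h at 37 C with test compounds, FXR-bla HEK 293T cells were given LiveBLAzer B/G substrate for 2 h at RT and then CellTiter-Glo; luminescence was taken after 30 min.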

[13] = qHTS assay to identify small molecule antagonists of the farnesoid-X-receptor (FXR) signaling pathway - cell viability counter screen (AID 743221; active = well fitted cell-killing curve with a large enough effect in the repeat runs, not every such curve was filed as active; also: nearly all actives have a fitted effect of over 50% in size)
Summary of the method: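 Cytotoxicity is taken from ATP luminescence (CellTiter-Glo, 30 min, room temperature) in FXR-bla HEK 293T cells previously incubated 16 h at 37 C with compound and chenodeoxycholic acid at 50 uM final.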

[14] = molecular target: Vitamin D3 receptor (Homo sapiens) (UniProt P11473); assay: qHTS assay to identify small molecule agonists of the vitamin D receptor (VDR) signaling pathway (AID 743222; calls by dose curve)
Sequence of Vitamin D3 receptor (Homo sapiens) (P11473 whole entry, looked up): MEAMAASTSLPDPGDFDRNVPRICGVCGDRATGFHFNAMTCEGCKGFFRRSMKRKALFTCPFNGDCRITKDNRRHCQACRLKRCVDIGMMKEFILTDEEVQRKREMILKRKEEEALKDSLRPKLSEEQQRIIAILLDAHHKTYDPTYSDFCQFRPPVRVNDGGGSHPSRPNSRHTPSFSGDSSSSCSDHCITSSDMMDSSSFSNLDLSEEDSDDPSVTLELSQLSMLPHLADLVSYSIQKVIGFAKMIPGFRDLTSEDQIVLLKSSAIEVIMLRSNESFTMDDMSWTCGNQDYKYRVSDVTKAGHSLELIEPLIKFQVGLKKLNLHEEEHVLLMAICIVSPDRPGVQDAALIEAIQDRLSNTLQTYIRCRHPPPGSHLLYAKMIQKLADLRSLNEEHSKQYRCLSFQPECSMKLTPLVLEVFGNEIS
Summary of the method: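 VDR-bla cells were seeded, left 4 h, treated with compounds in DMSO for 16 h, incubated 2 h at RT with B/G FRET substrate, and read for fluorescence.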

[15] = molecular target: Vitamin D3 receptor (Homo sapiens) (UniProt P11473); assay: qHTS assay to identify small molecule antagonists of the vitamin D receptor (VDR) signaling pathway (AID 743223; active = well fitted inhibition curve with a large enough effect in the signal ratio in the repeat runs, not every such curve was filed as active; the % refers to the signal ratio)
Summary of the method: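 Quantitative HTS in VDR-bla reporter cells stimulated with 1alpha,25-dihydroxyvitamin D3, 3 nM final. Compound exposure 16 h, 37C, 5% CO2. Read-out: beta-lactamase FRET substrate fluorescence, 2 h RT.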

[16] = qHTS assay to identify small molecule agonists of the vitamin D receptor (VDR) signaling pathway - cell viability counter screen (AID 743224); also: series mostly up to about 63 µM; nearly all actives have a fitted effect of over 50% in size
Summary of the method: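 Here cell health was gauged by luminescent ATP detection (CellTiter-Glo, 30 min RT) in VDR-bla cells that had been incubated with test compounds for 16 h at 37C and 5% CO2.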

[17] = qHTS assay to identify small molecule antagonists of the vitamin D receptor (VDR) signaling pathway - cell viability counter screen (AID 743225); also: nearly all actives have a fitted effect of over 50% in size
Summary of the method: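 Same-well multiplex: following 16 h treatment of HEK 293T cells carrying a UAS-driven beta-lactamase reporter with compound and agonist (3 nM final), and a 2 h FRET substrate step, CellTiter-Glo was added and luminescence read after 30 min.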

[18] = molecular target: Bile acid receptor (Homo sapiens) (UniProt Q96RI1); assay: qHTS assay to identify small molecule antagonists of the farnesoid-X-receptor (FXR) signaling pathway (AID 743217; active = well fitted inhibition curve with a large enough effect in the signal ratio in the repeat runs, not every such curve was filed as active; the % refers to the signal ratio)
Sequence of Bile acid receptor (Homo sapiens) (Q96RI1 whole entry, looked up): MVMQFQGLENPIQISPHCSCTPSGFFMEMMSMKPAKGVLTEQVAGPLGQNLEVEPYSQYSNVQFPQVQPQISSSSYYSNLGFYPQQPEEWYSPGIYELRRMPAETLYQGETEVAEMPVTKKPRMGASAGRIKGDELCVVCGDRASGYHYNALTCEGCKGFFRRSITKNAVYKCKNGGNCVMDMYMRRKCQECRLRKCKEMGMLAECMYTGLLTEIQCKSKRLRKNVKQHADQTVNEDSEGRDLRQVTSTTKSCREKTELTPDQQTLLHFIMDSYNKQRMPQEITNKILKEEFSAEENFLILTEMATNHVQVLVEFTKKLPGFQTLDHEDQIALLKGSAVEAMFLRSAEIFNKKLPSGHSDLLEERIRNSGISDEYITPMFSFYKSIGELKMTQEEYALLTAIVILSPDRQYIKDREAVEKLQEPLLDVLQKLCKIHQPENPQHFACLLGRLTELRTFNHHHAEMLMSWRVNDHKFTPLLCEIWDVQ
Summary of the method: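 In this cell-based antagonist screen, inhibition of CDCA-driven (50 uM final) UAS-beta-lactamase expression in HEK 293T cells was measured by FRET fluorescence following 16 h compound exposure at 37 °C.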

[19] = molecular target: Bile acid receptor (Homo sapiens) (UniProt Q96RI1); assay: qHTS assay to identify small molecule agonists of the farnesoid-X-receptor (FXR) signaling pathway (AID 743220; active = well fitted activation curve with a large enough effect in the signal ratio in the repeat runs, not every such curve was filed as active; the % refers to the signal ratio)
Summary of the method: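 Beta-lactamase reporter under UAS control in GeneBLAzer FXR HEK 293T cells (5000/well) measured with LiveBLAzer FRET substrate after 2 h at room temperature. Compound exposure lasted 16 h at 37C.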

[20] = molecular target: Peroxisome proliferator-activated receptor gamma (Homo sapiens) (UniProt P37231); assay: qHTS assay to identify small molecule antagonists of the peroxisome proliferator-activated receptor gamma (PPARg) signaling pathway (AID 743191; calls by dose curve; also: series mostly up to about 63 µM; nearly all actives have a fitted effect of over 30% in size)
Summary of the method: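 Beta-lactamase reporter under UAS control in HEK293H PPARg-bla cells; compound treatment 17 h at 37C. Read-out: fluorescence intensity after 1 h room-temperature incubation with LiveBLAzer B/G FRET substrate.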

Measured: Potency

CCCCCCCCCC(=O)OCC
not listed: [18] | [19] | [20]
inactive: all other assays above

CC(=O)O[C@@H]1C(=O)O[C@@H]2[C@H]1OC(=O)[C@@H]2OC(C)=O
active: [4] 10.6 µM
inactive: [1] | [2] | [3] | [5] | [8] | [9] | [12] | [13] | [16] | [17]

Cc1ccc(C(N)=O)cc1N
not listed: [9] | [13] | [18] | [19] | [20]
inactive: all other assays above

CN(C(=O)CCCOc1ccc2[nH]c(=O)ccc2c1)C1CCCCC1
not listed: [7] | [9] | [11] | [13] | [15] | [20]
inactive: all other assays above

O=C(O)Cn1c(C(=O)Nc2nc(-c3ccccc3Cl)cs2)cc2ccccc21
active: [4] 21.1 µM
not listed: [2] | [6] | [7] | [9] | [11] | [13] | [14]
inactive: all other assays above

CC1(C)CCC(C)(C)c2cc(NC(=O)c3ccc(C(=O)O)cc3)ccc21
not listed: [4] | [6] | [7] | [19] | [20]
inactive: all other assays above

CN1CCN(C2=Nc3ccccc3Sc3ccc(Cl)cc32)CC1
not listed: [2] | [6] | [12] | [13] | [14] | [17] | [19]
inactive: all other assays above

CC(=O)[C@@]1(O)CC[C@H]2[C@@H]3C[C@H](C)C4=CC(=O)CC[C@]4(C)[C@H]3CC[C@@]21C
not listed: [4] | [6] | [11] | [15] | [18] | [19] | [20]
inactive: all other assays above

Cl/C(=C\n1cncn1)c1ccc(Cl)cc1Cl
inactive: [1] | [2] | [3] | [5] | [7] | [8] | [10] | [12] | [13] | [16]

CC[C@H](C)[C@@H](C(=O)O)n1sc2ccccc2c1=O
not listed: [4] | [6] | [12] | [20]
inactive: all other assays above

CCOc1ccc(NC(=O)CC(C)=O)cc1
not listed: [2] | [11] | [15] | [18] | [19] | [20]
inactive: all other assays above
